In all, about 69,000 compounds went through this assay and about 8,600 (12%) showed an effect of 50% or more. The sample as a whole holds a higher share of strong results than the screen did.

The subject of this experiment is Plasmodium berghei. Nature of the experiment: Screen against P. berghei liver stage (PbLuc), transformed with Luciferase, at 10uM. The conditions noted are these: tested at 10 uM. Format: functional, HepG2.
`Cc1nc2c(c(NC(C)C)n1)CCN(C(=O)CCO)CC2`: the INHIBITION stood at 46.6%. As for `Cc1cc(C)n(C2CN(CCC(=O)NC3CCCCC3)C2)n1`, the INHIBITION was 25.6%.

With `Cc1c[nH]c(CN2CCCCC2CCn2ccnc2C)c(C)c1=O` (stereo not drawn), the INHIBITION worked out at 53.9%. The same measure for `Cc1ccc2nc(C(=O)N(C)[C@@H]3CC[C@@H](N4CCCC4)[C@@H]3O)cn2c1`: 1.068%; for `CC(NC(=O)N1CCC[C@H]1CO)c1noc(-c2ccccc2)n1` (stereo partly drawn): 8.38%; for `COC1CCCN(C(=O)NCC(F)F)C1` (stereo not drawn): 26.4%. As for `Cc1cc(C(=O)NC2CCCc3c2cnn3-c2cccc(C)c2C)[nH]n1` (stereo not drawn), the INHIBITION is 91%.

Turning to `CN(CC(=O)Nc1cc(-c2cc(Cl)cc(Cl)c2)[nH]n1)S(C)(=O)=O`, the INHIBITION was -51.9%.

Turning to `CN(C)C(=O)[C@H]1C[C@H]2CN(C(=O)NCC3CCCCC3)C[C@@H]1O2`, the INHIBITION was -36%. As for `CN(C)C(=O)CO[C@H]1CN(Cc2ccccc2)[C@@H]2CCCO[C@H]12`, the INHIBITION amounted to 3.3%. The same measure for `O=C1NCCCCC1Sc1ccc(F)c(F)c1` (stereo not drawn): 25.2%; for `CSc1nc2cc(C)n(CC(=O)NC(C)C)c2c(=O)n1CC(C)C`: 43.9%; for `CC(=O)c1cccc(NC(=O)N(CC(F)F)C2CC2)c1`: 61.1%. Under `CCc1ncc(CN2CCN(CCOC)CC2)cn1` stands 11.1%; under `Cn1cc(CN2CCCC3(CCN(C(=O)c4ccccn4)C3)C2)cn1` (stereo not drawn), 11.3%; under `Cc1ccc(CCC(=O)N2CCOCC2)cc1Cl`, -18%. The same measure for `O=C(NCc1cc[nH]n1)NCC(O)c1ccccc1F` (stereo not drawn): 7.12%; for `COCC1CN(S(=O)(=O)Cc2ccccc2)Cc2c1cnn2C` (stereo not drawn): 54.1%; for `Cc1ccc(OCCSC2=NCCN2)cc1`: 32.5%.

Turning to `CC(C)n1ncc2c1NC(=O)CC2c1ccccc1Cl` (stereo not drawn), the INHIBITION was found to be 9.32%. The same measure for `COc1ccc(CNC(=O)CCCc2nnc3ccc(OC)nn23)cc1`: 8.99%; for `Cc1ccc(NC(=O)N2CCC3(CCC(C(=O)N(C)C)O3)CC2)cc1` (stereo not drawn): 46.6%. With `CCC(C)Oc1ccc(CNCCc2c[nH]cn2)cc1Cl` (stereo not drawn), the INHIBITION came to 66.8%. Under `CCN1CC(O)CN(C(=O)c2ccc(SC)cc2)CC1=O` (stereo not drawn) stands 47.2%; under `NC(=O)c1c(NC(=O)CCCC(=O)O)sc2c1CCc1ccccc1-2`, 33%; under `O=C(CSC1CCCC1)N1CCN(C(=O)C2CC2c2ccccc2)CC1` (stereo not drawn), 46.4%. The same measure for `COC[C@@]12CC[C@@H](N3CCOCC3)C[C@H]1CCN(c1nc(CO)cs1)C2`: 15.8%; for `O=C(NCCCNC(=O)c1ccc(F)cc1F)c1cccc(O)c1`: -2.61%; for `Cc1cc(CN2CCOC(CN(C)c3cccnn3)C2)no1` (stereo not drawn): 26.9%. Turning to `O=C(c1cnccn1)N1C[C@H]2CC[C@@H](C1)N(S(=O)(=O)c1cccnc1)C2`, the INHIBITION is -6.34%. The same measure for `CCOCC1CN(c2ncccn2)Cc2cnn(CC3CCOCC3)c21` (stereo not drawn): 22.5%; for `COc1cccc(CNc2cc(C)nc(-c3ccncc3)n2)c1O`: 78.9%; for `FC1(F)CCN(c2ccccc2)CC12CCN(c1ncccn1)C2` (stereo not drawn): -15.3%. On to `CC1CCN(c2nc3cn(-c4ccc5c(c4)OCO5)c(=O)c-3c[nH]2)CC1`, for which the INHIBITION came to 23.5%. For `Brc1cccc(-c2noc(CN3CCOCC3)n2)c1`, the INHIBITION is 43.3%. In the case of `COCC(=O)N1CC(c2ccnc(Nc3ccc(C)cn3)n2)C1`, the INHIBITION is listed as 6.32%. The same measure for `O=C(NC1CCNCC1)C1(N2CCCCC2)Cc2ccccc2C1`: 26.9%; for `Cc1cnn(CCNCC(=O)N2CCN(c3ncccn3)CC2)c1`: 25.1%. Under `Cc1nc(-c2ccsc2)ccc1C(=O)NCC(C)N1CCOCC1` (stereo not drawn) stands -24.275%; under `CCC(=O)N1CCN(C(=O)Nc2cccc(F)c2)[C@H]2CS(=O)(=O)C[C@H]21`, 61.9%; under `CCC(CO)NC(=O)c1ccc2ccc(N(C)CC3CC3)n2c1` (stereo not drawn), -24.3%. Under `O=S(=O)(N1CCN(CC2CC2)CC1)N1CCCC1c1ccco1` (stereo not drawn) stands 31.9%; under `CC(C)(C)c1nc(CN2CCCC2Cn2cncn2)no1` (stereo not drawn), -38%. In the case of `CCOc1ccnc(NCc2nc(C)cc(=O)[nH]2)n1`, the INHIBITION worked out at 27.8%. The same measure for `Cc1ccccc1CSc1nc(N)cc(N2CCOC(C(N)=O)C2)n1` (stereo not drawn): -19.2%; for `c1cnc(N2CCC3(COCc4cnc(-c5cccnc5)nc43)C2)nc1` (stereo not drawn): 59.7%; for `CCN(C)C[C@@H]1CN(S(=O)(=O)c2ccc(C#N)cc2)C[C@@H]1CO`: 58.6%.

Regarding `Cc1cc(C2CCCN(C(=O)c3c(C)noc3C)C2)n[nH]1` (stereo not drawn), the INHIBITION is listed as -2.37%.

In the case of `CN(C)C(=O)N1Cc2nnn(C)c2C(COCC2CC2)C1` (stereo not drawn), the INHIBITION was 41.8%. The same measure for `O=C(c1cccs1)N1CC[C@@H](N2CCOCC2)[C@@H]1Cc1ccccc1`: 19.4%; for `CC(C)N1CCC2(CC1)CC(NS(C)(=O)=O)c1ccccc1O2` (stereo not drawn): -12.2%.

Take `COc1ccc(C(=O)N2CCC3(CC2)c2ccccc2[C@@H](N)[C@@H]3O)cc1`: the INHIBITION amounted to 66.55%. `CC(=O)Nc1ccc(Oc2cc(C)nc(C3CCNCC3)c2)cc1`: the INHIBITION worked out at 19.15%. As to `COc1ccc(CN2C[C@H](OCC3CCOCC3)[C@H]3COC[C@H]32)cc1`, the INHIBITION is listed as 41.8%. Under `CS(=O)(=O)NCCC1CCCCN1C(=O)NCCc1ccccn1` (stereo not drawn) stands -25.6%; under `CN(CC(=O)Nc1nc2c(s1)CCC2)C(=O)c1cccs1`, -8.51%. Under `Cn1cc(-c2cnc3n2CCC32CCN(S(=O)(=O)C3CC3)CC2)cn1` stands 63.1%; under `CSC1(CNC(=O)NC(C)c2ccc(F)cc2)CCOCC1` (stereo not drawn), 16.5%. As to `CC(C)CN1CCC2(C=C(C(=O)N3CCCC3)c3ccccc32)CC1`, the INHIBITION was -17%. Turning to `Cc1nc(CN(C)C(=O)c2cc(C)sc2NC(=O)C(C)(C)C)no1`, the INHIBITION is given as 18%. Under `CCn1cnnc1C1CCN(C(=O)c2cc(OC)ccc2OC)CC1` stands 23.7%; under `CN1N=C(C(=O)N2CCCC(n3cccn3)C2)CCC1=O` (stereo not drawn), 11.9%; under `CC(Sc1nnnn1C1CCOCC1)C(=O)NC1CCCCC1` (stereo not drawn), 3.47%. The same measure for `COCCO[C@H]1CCN(C(=O)NC2CC2)[C@H]1Cc1cnn(C)c1`: 62.8%. Under `CC(NC(=O)CSCC#N)c1ccc(F)cc1` (stereo not drawn) stands -13.3%; under `CCNc1ncnc2c1CN(C1CCCNCC1)C(=O)CN2C` (stereo not drawn), 40%; under `CNC(=O)C1(c2cnccn2)CCCN1C(=O)c1ccc(OC)cc1` (stereo not drawn), 20.8%. Consider `O=C(Cc1c[nH]c(=O)[nH]c1=O)N1CCCCC1CCc1cccc(O)c1` (stereo not drawn), for which the INHIBITION amounted to 57.6%. Under `Cc1cc(C(=O)N2C[C@@H]3CC[C@H]2CN(Cc2ccccn2)C3)nc(N)n1` stands 4.59%. On to `CC(=O)Nn1c(C)cc(CN2CCCN(Cc3ccncc3)CC2)c1C`, for which the INHIBITION was 20.4%. Under `CS(=O)(=O)N1CCCC(C(=O)Nc2cnn(COCC(F)(F)F)c2)C1` (stereo not drawn) stands 4.08%; under `c1cc2cc[nH]c2c(CC2CN(Cc3cscn3)C2)n1`, 53.6%. `Cc1nn(C)c(C)c1C1COCCN1c1ncnc2sccc12` (stereo not drawn): the INHIBITION was -7.11%. Under `C[C@H](N)C(=O)N1CCC(c2[nH]ncc2-c2ccccc2)CC1` stands -15.65%; under `COc1cc(C2(C(=O)N3CCN(CC(C)(C)O)CC3)CC2)ccc1C`, 52.3%. The same measure for `Cc1ccc(NCc2cn3c(n2)CN(Cc2ccc(C)o2)CC3)nn1`: 29.8%; for `Cn1nccc1C1CCN(CC(O)c2cccc(F)c2)CC1` (stereo not drawn): 20.9%; for `Cc1cc(C)n(CC2CN(Cc3nnc(C)o3)CCO2)n1` (stereo not drawn): 5.1%.

Turning to `CN(Cc1ccco1)Cc1cncc2c1CCN(S(C)(=O)=O)C2`, the INHIBITION was determined as 40.1%. For the molecule `CCSCC(C)NCc1cc(-c2ccco2)on1` (stereo not drawn), the INHIBITION is 13.7%. Under `O=C(c1ccccc1-c1ccccc1)N1C[C@@H]2CNC[C@]2(C(=O)O)C1` stands 49.7%; under `C1CC(CN2C[C@@H]3CC[C@H]2CN(Cc2noc(C4CCCC4)n2)C3)C1`, 18.6%. For `Cc1ccc(Nc2nccc(C3CCN(C(=O)CO)C3)n2)nc1` (stereo not drawn), the INHIBITION is recorded as 40.6%. The same measure for `CC(Nc1ncnc2c1NC(=O)CN2)c1ccccn1` (stereo not drawn): 14.3%; for `CN(Cc1cccc(OC(F)(F)F)c1)C(=O)c1ccncc1F`: 39.4%. In the case of `CCO[C@@H]1CN(S(=O)(=O)c2cn(C)cn2)[C@@H]2CCCO[C@@H]21`, the INHIBITION is recorded as 2.79%.

As for `Cc1c(NC(=O)CN2CCC(Oc3cnccn3)CC2)cnn1C`, the INHIBITION worked out at 0.696%. Regarding `CCOC1CCN(C(=O)c2csc(S(N)(=O)=O)c2)CC1`, the INHIBITION is reported as 62.4%. The same measure for `Cn1cc(C2CC(=O)NC23CCN(Cc2ccncc2)CC3)cn1` (stereo not drawn): -16.2%; for `O=C1COc2cccc(OCc3ccccn3)c2N1`: 12.3%; for `N#Cc1cccc(N2CCC3(CC2)Nc2ccccc2NC3=O)n1`: 14.3%.

As for `CC/C=C(\C)CN1CCC(CNC(=O)c2ccnc(N)c2)C1` (stereo not drawn), the INHIBITION came out at -5.8%.

As for `Cc1ccc(-c2cn[nH]c2C2CCCN(c3cc(N)ncn3)C2)cc1` (stereo not drawn), the INHIBITION worked out at 75.4%. As to `CC(C)(C)OC(=O)N[C@H]1CCN(c2cncc(Br)c2)C1`, the INHIBITION was found to be 22%. With `CC(CNCc1ccc(F)cc1)Oc1ccccn1` (stereo not drawn), the INHIBITION was 13.8%. As for `CN(Cc1noc(C(C)(C)C)n1)C1CCCN(c2cccnn2)C1` (stereo not drawn), the INHIBITION is reported as 66.2%. Regarding `O=C(Nc1cn[nH]c1)c1ccncc1`, the INHIBITION was 35.95%.

With `COC(=O)C1=NOC(Cc2cc(OC)c3c(c2)OCO3)C1` (stereo not drawn), the INHIBITION is given as 10.7%. The same measure for `Cc1nn(C)c(C)c1C1CCCN1Cc1nc2ccccc2c(=O)[nH]1` (stereo not drawn): -33.7%; for `O=C(c1ccc(F)cc1F)N(CC(F)(F)F)C1CCOCC1`: 3.04%. The same measure for `O=C(Cc1ccccn1)N1CCC2(CC1)CC(Oc1ccccn1)CO2` (stereo not drawn): 14.2%; for `CCN1CC2(CC1=O)CN(C(=O)NC(C)C)CCN(C(=O)NC(C)C)C2`: 27.5%. With `Cc1noc(C2CCN(C(=O)c3cccs3)CC2)n1`, the INHIBITION came out at 21%.

The values above are taken from ChEMBL document CHEMBL4513216, “Probing the Open Global Health Chemical Diversity Library for Multistage-Active Starting Points for Next-Generation Antimalarials” (ACS Infect Dis, 2020).
